The source of these data is the supplement of paper PMC10849652.

Of roughly 7,900 targets only a part is listed; those with a hit were picked by preference. About 0.6% of all pairs of compound and target were hits.

UniProt Q96LB3, sequence (Q96LB3 whole entry, looked up): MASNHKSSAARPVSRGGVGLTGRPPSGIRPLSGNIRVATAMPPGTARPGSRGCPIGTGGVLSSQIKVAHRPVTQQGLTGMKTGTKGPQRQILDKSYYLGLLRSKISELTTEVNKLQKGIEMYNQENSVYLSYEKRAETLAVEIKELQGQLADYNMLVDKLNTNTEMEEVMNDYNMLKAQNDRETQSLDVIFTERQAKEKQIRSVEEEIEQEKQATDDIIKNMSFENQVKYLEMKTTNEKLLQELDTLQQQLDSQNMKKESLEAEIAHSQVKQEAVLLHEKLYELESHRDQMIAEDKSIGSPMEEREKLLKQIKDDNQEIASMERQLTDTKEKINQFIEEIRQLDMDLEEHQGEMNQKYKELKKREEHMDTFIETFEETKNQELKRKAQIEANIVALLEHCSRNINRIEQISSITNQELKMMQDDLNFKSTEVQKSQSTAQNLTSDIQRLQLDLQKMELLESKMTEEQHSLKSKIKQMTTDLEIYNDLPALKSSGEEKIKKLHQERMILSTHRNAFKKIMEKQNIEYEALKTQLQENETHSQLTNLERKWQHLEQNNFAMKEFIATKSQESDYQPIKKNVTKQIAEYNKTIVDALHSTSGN
UniProt Q9Y5Q8, sequence (Q9Y5Q8 whole entry, looked up): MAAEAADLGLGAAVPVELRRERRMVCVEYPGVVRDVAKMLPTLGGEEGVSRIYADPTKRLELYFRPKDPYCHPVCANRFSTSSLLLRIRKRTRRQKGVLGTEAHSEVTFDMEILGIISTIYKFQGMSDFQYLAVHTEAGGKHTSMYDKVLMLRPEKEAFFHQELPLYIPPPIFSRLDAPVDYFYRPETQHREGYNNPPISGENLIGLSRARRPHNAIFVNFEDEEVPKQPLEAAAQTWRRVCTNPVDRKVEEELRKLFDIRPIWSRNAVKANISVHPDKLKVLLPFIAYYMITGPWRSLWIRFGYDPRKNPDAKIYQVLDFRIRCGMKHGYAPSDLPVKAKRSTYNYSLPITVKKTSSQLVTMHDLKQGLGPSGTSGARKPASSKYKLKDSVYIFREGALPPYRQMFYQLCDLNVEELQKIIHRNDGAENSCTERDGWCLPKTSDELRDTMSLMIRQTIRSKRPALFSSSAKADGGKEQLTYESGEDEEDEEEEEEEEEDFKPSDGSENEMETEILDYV
UniProt P49448, sequence (P49448 whole entry, looked up): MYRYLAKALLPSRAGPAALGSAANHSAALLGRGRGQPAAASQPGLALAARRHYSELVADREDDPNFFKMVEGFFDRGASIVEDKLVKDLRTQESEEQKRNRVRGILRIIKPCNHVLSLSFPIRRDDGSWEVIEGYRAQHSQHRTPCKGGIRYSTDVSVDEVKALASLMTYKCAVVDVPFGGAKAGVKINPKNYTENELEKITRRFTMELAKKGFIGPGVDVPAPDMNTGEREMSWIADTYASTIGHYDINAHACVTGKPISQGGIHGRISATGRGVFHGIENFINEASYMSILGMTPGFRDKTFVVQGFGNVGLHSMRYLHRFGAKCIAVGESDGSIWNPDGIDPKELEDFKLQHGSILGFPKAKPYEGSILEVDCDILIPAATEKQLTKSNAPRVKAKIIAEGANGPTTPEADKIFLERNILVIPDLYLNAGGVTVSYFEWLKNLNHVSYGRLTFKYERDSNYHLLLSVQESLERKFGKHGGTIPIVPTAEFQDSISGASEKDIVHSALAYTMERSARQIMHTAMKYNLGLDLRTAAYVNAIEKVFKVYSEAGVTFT
UniProt Q9H4G4, sequence (Q9H4G4 whole entry, looked up): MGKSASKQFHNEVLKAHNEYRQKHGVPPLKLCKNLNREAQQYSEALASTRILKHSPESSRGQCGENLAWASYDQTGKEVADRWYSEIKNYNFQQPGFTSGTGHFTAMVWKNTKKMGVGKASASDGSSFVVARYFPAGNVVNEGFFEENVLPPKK
UniProt O00458, sequence (O00458 whole entry, looked up): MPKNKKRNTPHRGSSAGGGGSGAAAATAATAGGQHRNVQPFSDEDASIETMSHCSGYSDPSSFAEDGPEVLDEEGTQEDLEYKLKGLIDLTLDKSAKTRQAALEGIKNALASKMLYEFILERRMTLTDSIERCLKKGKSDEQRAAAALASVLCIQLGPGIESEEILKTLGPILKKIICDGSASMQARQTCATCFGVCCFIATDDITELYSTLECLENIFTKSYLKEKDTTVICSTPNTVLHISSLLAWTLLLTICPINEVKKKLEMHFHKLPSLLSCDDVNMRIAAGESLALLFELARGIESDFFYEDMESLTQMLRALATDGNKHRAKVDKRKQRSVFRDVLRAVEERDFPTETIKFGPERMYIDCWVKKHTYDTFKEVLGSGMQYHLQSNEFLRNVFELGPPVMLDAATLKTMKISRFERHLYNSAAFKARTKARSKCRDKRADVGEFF
UniProt Q9ULT8, sequence (Q9ULT8 whole entry, looked up): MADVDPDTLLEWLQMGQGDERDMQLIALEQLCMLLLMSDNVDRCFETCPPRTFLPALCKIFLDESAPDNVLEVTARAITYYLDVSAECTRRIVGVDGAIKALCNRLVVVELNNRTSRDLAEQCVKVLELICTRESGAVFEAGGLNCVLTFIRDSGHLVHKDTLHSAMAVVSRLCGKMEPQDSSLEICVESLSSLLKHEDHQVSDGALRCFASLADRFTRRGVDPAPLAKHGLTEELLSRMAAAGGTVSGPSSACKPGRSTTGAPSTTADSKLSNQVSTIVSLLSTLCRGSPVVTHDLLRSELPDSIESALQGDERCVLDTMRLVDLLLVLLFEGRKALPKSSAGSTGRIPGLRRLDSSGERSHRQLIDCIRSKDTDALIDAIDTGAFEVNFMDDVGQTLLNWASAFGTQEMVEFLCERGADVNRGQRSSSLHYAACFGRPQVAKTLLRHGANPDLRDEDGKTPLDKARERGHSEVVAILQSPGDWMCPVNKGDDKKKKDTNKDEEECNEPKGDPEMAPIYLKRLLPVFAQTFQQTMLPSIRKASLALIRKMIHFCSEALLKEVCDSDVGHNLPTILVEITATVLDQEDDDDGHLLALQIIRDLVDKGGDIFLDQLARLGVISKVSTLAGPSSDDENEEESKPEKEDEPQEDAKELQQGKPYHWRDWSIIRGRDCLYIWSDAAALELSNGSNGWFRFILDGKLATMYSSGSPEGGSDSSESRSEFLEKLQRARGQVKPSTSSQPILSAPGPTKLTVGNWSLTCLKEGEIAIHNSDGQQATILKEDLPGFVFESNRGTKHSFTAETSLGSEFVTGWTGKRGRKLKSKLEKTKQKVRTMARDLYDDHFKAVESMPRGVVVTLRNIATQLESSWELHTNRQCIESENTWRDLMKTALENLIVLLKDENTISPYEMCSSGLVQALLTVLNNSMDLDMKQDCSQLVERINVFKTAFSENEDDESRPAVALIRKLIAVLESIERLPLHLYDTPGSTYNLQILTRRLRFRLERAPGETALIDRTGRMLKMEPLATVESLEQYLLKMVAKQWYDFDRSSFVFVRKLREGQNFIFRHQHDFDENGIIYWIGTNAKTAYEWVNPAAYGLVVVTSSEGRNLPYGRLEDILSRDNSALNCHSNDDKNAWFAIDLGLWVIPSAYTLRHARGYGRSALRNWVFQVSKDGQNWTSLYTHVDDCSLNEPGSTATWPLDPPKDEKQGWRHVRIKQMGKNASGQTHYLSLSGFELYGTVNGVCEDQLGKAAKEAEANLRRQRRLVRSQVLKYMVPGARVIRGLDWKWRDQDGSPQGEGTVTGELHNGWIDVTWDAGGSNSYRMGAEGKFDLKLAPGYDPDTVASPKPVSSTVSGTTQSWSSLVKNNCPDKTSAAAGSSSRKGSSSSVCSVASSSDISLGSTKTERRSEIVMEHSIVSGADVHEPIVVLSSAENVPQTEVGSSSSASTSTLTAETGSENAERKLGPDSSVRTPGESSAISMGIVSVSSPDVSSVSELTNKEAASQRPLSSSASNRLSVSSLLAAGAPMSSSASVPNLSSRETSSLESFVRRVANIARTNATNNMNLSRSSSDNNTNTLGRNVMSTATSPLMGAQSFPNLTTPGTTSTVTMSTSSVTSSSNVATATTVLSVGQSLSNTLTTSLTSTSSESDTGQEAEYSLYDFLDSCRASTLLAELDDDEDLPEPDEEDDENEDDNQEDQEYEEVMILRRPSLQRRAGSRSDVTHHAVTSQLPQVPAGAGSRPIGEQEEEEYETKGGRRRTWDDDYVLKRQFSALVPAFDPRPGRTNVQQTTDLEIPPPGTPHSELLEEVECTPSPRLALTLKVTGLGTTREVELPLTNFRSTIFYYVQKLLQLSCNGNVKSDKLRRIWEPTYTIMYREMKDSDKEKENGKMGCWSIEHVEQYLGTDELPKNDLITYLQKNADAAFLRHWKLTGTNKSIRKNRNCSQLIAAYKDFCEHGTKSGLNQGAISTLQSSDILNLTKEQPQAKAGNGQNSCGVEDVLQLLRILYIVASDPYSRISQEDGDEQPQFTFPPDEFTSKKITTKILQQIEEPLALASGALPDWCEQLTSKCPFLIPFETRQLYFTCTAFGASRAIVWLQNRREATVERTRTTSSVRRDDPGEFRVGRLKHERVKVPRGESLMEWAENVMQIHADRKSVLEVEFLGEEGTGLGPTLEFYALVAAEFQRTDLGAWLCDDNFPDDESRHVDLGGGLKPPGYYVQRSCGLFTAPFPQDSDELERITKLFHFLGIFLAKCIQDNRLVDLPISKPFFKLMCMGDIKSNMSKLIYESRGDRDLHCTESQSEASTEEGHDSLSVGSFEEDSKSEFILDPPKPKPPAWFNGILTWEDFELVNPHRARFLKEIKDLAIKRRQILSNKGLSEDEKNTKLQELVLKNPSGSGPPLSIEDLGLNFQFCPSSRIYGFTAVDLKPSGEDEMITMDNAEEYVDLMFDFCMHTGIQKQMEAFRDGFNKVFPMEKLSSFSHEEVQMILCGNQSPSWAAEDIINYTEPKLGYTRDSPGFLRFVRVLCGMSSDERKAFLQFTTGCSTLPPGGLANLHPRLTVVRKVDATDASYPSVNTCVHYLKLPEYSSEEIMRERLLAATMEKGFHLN
UniProt Q96HJ9, sequence (Q96HJ9 whole entry, looked up): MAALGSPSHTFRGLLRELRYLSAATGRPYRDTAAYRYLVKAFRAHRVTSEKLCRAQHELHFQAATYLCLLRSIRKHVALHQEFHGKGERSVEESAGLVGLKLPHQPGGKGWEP

Compound in one assay: CN1CCc2c(c3ccccc3n2Cc2ccc(C(=O)NO)cc2)C1 [Tubastatin A]
In words: log2 fold change, soluble protein after heating vs DMSO (PISA); higher = thermal stabilisation; K562 cells, 10 uM, 30 min; active = over 0.2 and 3.5 SD of the protein, either way, in both replicates (recomputed). The gist of the method:
(§1)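 Thermal stability values are relative to control samples and come from duplicates. They are expressed as log2 fold changes. For measurement, K562 cells (2×10^6 cells/mL) received 10 μM compound for 30 min, and aliquots were heated for 3 min over 48°C-58°C, pooled, and extracted at 4°C in PBS with 0.5% NP-40. Soluble protein, the supernatant after 21,000xg for 90 min, was quantified by TMTpro 16plex LC-MS/MS with equalised channel sums.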
For the target FIBP (UniProt O43427), the log2 fold change was 0.07 (inactive).

Take HIP1 (UniProt O00291): the log2 fold change is 0.038 (inactive).

As for IFT74 (UniProt Q96LB3), the log2 fold change was 0.259 (inactive).

For the target HECTD1 (UniProt Q9ULT8), the log2 fold change was 0.071 (inactive).

On to FMC1 (UniProt Q96HJ9), for which the log2 fold change is 0.034 (inactive).

Take GUK1 isoform 2 (UniProt Q16774): the log2 fold change was 0.064 (inactive).

For the target FUBP3 (UniProt Q96I24), the log2 fold change was -0.092 (inactive).

Regarding FKBP7 (UniProt Q9Y680), the log2 fold change was -0.026 (inactive).

Take GCLM (UniProt P48507): the log2 fold change is 0.061 (inactive).

Turning to FBXO6 (UniProt Q9NRD1), the log2 fold change is -0.016 (inactive).

For HTATIP2 isoform 3 (UniProt Q9BUP3), the log2 fold change is -0.009 (inactive).

Take FDFT1 (UniProt P37268): the log2 fold change is 0.012 (inactive).

For HP1BP3 (UniProt Q5SSJ5), the log2 fold change was 0.06 (inactive).

For GCSH (UniProt P23434), the log2 fold change is -0.017 (inactive).

IFRD1 (UniProt O00458): the log2 fold change was 0.089 (inactive).

Consider GATD1 (UniProt Q8NB37), for which the log2 fold change is 0.06 (inactive).

For the target HOOK3 (UniProt Q86VS8), the log2 fold change is -0.019 (inactive).

H3-3A (UniProt P84243): the log2 fold change was 0.203 (inactive).

On to GSTP1 (UniProt P09211), for which the log2 fold change is -0.015 (inactive).

Consider HNRNPUL1 (UniProt Q9BUJ2), for which the log2 fold change was 0 (inactive).

Consider HSPA8 (UniProt E9PK54), for which the log2 fold change was -0.003 (inactive).

Consider HMGCR isoform 3 (UniProt P04035), for which the log2 fold change was 0.33 (active).

For GSK3B isoform 2 (UniProt P49841), the log2 fold change is -0.007 (inactive).

Consider HLTF (UniProt Q14527), for which the log2 fold change is 0.081 (inactive).

For GTF3C5 isoform 3 (UniProt Q9Y5Q8), the log2 fold change was 0.068 (inactive).

With HNRNPK isoform 2 (UniProt P61978), the log2 fold change is 0.064 (inactive).

For the target IFNGR1 (UniProt P15260), the log2 fold change was 0.11 (inactive).

As to ICAM1 (UniProt P05362), the log2 fold change is -0.03 (inactive).

Regarding GTF2A2 (UniProt P52657), the log2 fold change is 0.026 (inactive).

For GLUD2 (UniProt P49448), the log2 fold change was -0.016 (inactive).

With GLIPR2 (UniProt Q9H4G4), the log2 fold change was -0.002 (inactive).

With HBQ1 (UniProt P09105), the log2 fold change is -0.011 (inactive).

On to GSTO1 (UniProt P78417), for which the log2 fold change was -0.021 (inactive).

For the target GNS (UniProt P15586), the log2 fold change was -0.012 (inactive).

Compound in a further assay: CNC(=O)C1=CC=CC=C1NC2=NC(=NC=C2Cl)NC3=C(C=C(C=C3)N4CCOCC4)OC
Described as above. An outline of the steps:
as §1
With FIBP (UniProt O43427), the log2 fold change was 0.002 (inactive).

As to HIP1 (UniProt O00291), the log2 fold change was 0.008 (inactive).

For the target IFT74 (UniProt Q96LB3), the log2 fold change was -0.223 (inactive).

In the case of HECTD1 (UniProt Q9ULT8), the log2 fold change was 0.033 (inactive).

Consider FMC1 (UniProt Q96HJ9), for which the log2 fold change is 0.113 (inactive).

On to GUK1 isoform 2 (UniProt Q16774), for which the log2 fold change was 0.027 (inactive).

On to FUBP3 (UniProt Q96I24), for which the log2 fold change is -0.039 (inactive).

Consider FKBP7 (UniProt Q9Y680), for which the log2 fold change was 0.008 (inactive).

In the case of GCLM (UniProt P48507), the log2 fold change was 0.155 (inactive).

Take FBXO6 (UniProt Q9NRD1): the log2 fold change was 0.031 (inactive).

As to HTATIP2 isoform 3 (UniProt Q9BUP3), the log2 fold change was -0.001 (inactive).

Turning to FDFT1 (UniProt P37268), the log2 fold change is -0.002 (inactive).

Turning to HP1BP3 (UniProt Q5SSJ5), the log2 fold change was -0.045 (inactive).

Regarding GCSH (UniProt P23434), the log2 fold change is 0.021 (inactive).

Regarding IFRD1 (UniProt O00458), the log2 fold change is 0.042 (inactive).

For the target GATD1 (UniProt Q8NB37), the log2 fold change was -0.079 (inactive).

For the target HOOK3 (UniProt Q86VS8), the log2 fold change was 0.013 (inactive).

As to H3-3A (UniProt P84243), the log2 fold change is 0.002 (inactive).

Consider GSTP1 (UniProt P09211), for which the log2 fold change was -0.001 (inactive).

On to HNRNPUL1 (UniProt Q9BUJ2), for which the log2 fold change is 0.008 (inactive).

In the case of HSPA8 (UniProt E9PK54), the log2 fold change is 0.072 (inactive).

As to HMGCR isoform 3 (UniProt P04035), the log2 fold change is -0.133 (inactive).

In the case of GSK3B isoform 2 (UniProt P49841), the log2 fold change was 0.001 (inactive).

Consider HLTF (UniProt Q14527), for which the log2 fold change is -0.03 (inactive).

As for GTF3C5 isoform 3 (UniProt Q9Y5Q8), the log2 fold change is -0.02 (inactive).

As for HNRNPK isoform 2 (UniProt P61978), the log2 fold change is -0.017 (inactive).

Regarding IFNGR1 (UniProt P15260), the log2 fold change was -0.215 (inactive).

On to ICAM1 (UniProt P05362), for which the log2 fold change was -0.073 (inactive).

Consider GTF2A2 (UniProt P52657), for which the log2 fold change is -0.031 (inactive).

For GLUD2 (UniProt P49448), the log2 fold change is 0.051 (inactive).

For the target GLIPR2 (UniProt Q9H4G4), the log2 fold change was 0.036 (inactive).

With HBQ1 (UniProt P09105), the log2 fold change was -0.013 (inactive).

For GSTO1 (UniProt P78417), the log2 fold change is -0.034 (inactive).

GNS (UniProt P15586): the log2 fold change was -0.007 (inactive).

Compound in another assay: CNC(=O)c1ccc(Nc2ncc(C(F)(F)F)c(NCc3nccnc3N(C)S(C)(=O)=O)n2)cc1 [defactinib]
The description is as above. The gist of the method: as §1
For the target FIBP (UniProt O43427), the log2 fold change is -0.046 (inactive).

HIP1 (UniProt O00291): the log2 fold change was -0.001 (inactive).

On to IFT74 (UniProt Q96LB3), for which the log2 fold change is 0.028 (inactive).

Regarding HECTD1 (UniProt Q9ULT8), the log2 fold change is -0.026 (inactive).

Regarding FMC1 (UniProt Q96HJ9), the log2 fold change is -0.056 (inactive).

With GUK1 isoform 2 (UniProt Q16774), the log2 fold change was -0.162 (inactive).

As for FUBP3 (UniProt Q96I24), the log2 fold change was 0.184 (inactive).

As for FKBP7 (UniProt Q9Y680), the log2 fold change was -0.032 (inactive).

For the target GCLM (UniProt P48507), the log2 fold change was -0.151 (inactive).

For the target FBXO6 (UniProt Q9NRD1), the log2 fold change was -0.038 (inactive).

In the case of HTATIP2 isoform 3 (UniProt Q9BUP3), the log2 fold change was -0.065 (inactive).

As for FDFT1 (UniProt P37268), the log2 fold change is -0.02 (inactive).

On to HP1BP3 (UniProt Q5SSJ5), for which the log2 fold change was 0.227 (inactive).

As to GCSH (UniProt P23434), the log2 fold change is -0.01 (inactive).

For IFRD1 (UniProt O00458), the log2 fold change was -0.003 (inactive).

GATD1 (UniProt Q8NB37): the log2 fold change was 0.001 (inactive).

In the case of HOOK3 (UniProt Q86VS8), the log2 fold change was -0.005 (inactive).

Regarding H3-3A (UniProt P84243), the log2 fold change is 0 (inactive).

For the target GSTP1 (UniProt P09211), the log2 fold change is -0.033 (inactive).

HNRNPUL1 (UniProt Q9BUJ2): the log2 fold change was 0.018 (inactive).

For the target HSPA8 (UniProt E9PK54), the log2 fold change is -0.012 (inactive).

HMGCR isoform 3 (UniProt P04035): the log2 fold change is -0.004 (inactive).

Turning to GSK3B isoform 2 (UniProt P49841), the log2 fold change was -0.015 (inactive).

Take HLTF (UniProt Q14527): the log2 fold change was -0.122 (inactive).

Turning to GTF3C5 isoform 3 (UniProt Q9Y5Q8), the log2 fold change was -0.069 (inactive).

In the case of HNRNPK isoform 2 (UniProt P61978), the log2 fold change is -0.228 (active).

IFNGR1 (UniProt P15260): the log2 fold change is 0.051 (inactive).

For the target ICAM1 (UniProt P05362), the log2 fold change is -0.026 (inactive).

For the target GTF2A2 (UniProt P52657), the log2 fold change was -0.025 (inactive).

Take GLUD2 (UniProt P49448): the log2 fold change is 0.008 (inactive).

As to GLIPR2 (UniProt Q9H4G4), the log2 fold change was 0.047 (inactive).

As to HBQ1 (UniProt P09105), the log2 fold change is -0.009 (inactive).

As to GSTO1 (UniProt P78417), the log2 fold change is 0.001 (inactive).

GNS (UniProt P15586): the log2 fold change is -0.011 (inactive).
